# Hits are enriched below; roughly 7.6% of the tested compounds scored in any of these assays.
# BRCA1 expr up – increases BRCA1 expression | Potency, µM (series often up to 46.1 µM), hits mostly activators | MCF7-BRCA1-FFLuc reporter, luminescence, 48 h; response scale: scaled: vehicle 0%, 10 µM genistein 100% | actives 1.1% (n = 380,000); also: nearly all actives have a fitted effect of over 80% in size
#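 Reporter cells (MCF7, BRCA1 promoter-firefly luciferase) received library compounds across a concentration series for 48 h. End-point luminescence was measured and concentration-effect curves derived after normalization.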
# RORgamma inh – blocks mouse ROR gamma transcriptional activity; Drosophila S2 Gal4-RORgamma UAS-luciferase reporter, 20 h; actives 5.4% (n = 310,000); P51450; Potency, µM (highest dose often 53.6 µM), usual class: inhibitors; also: nearly all actives have a fitted effect of over 60% in size
# Target sequence (P51450 whole entry, looked up, the tested form may be a part): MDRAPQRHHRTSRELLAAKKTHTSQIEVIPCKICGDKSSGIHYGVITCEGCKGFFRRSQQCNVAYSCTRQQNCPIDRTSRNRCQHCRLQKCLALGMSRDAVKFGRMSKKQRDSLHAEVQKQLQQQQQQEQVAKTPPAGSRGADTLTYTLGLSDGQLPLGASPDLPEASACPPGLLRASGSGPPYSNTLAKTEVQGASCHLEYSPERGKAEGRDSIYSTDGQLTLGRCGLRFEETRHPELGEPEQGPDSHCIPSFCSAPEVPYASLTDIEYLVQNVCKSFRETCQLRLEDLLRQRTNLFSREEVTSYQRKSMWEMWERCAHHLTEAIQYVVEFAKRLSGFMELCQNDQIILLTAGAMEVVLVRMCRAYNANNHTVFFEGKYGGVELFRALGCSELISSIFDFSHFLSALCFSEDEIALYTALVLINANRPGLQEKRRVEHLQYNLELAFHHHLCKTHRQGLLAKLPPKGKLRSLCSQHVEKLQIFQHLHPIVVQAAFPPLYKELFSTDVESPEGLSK
#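 Read-out: Photinus luciferase luminescence; inhibitors lower reporter signal. Insect Schneider cells with Gal4-ROR gamma fusion under metallothionein promoter, UAS reporter; 700 uM final copper sulfate induction, 20 hr, ambient temperature.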
# p53 reactivation – mutant p53 re-activation in reporter cells. actives 0.063% (n = 320,000). Potency, µM (highest dose often 92.2 µM), actives largely listed as activators. H1299 p53-A138V BP100-luciferase reporter, luminescence, 24 h. AID 504706; also: nearly all actives have a fitted effect of over 45% in size
#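 p53-null H1299 cells stably carrying temperature-sensitive p53-A138V and a BP100-luciferase reporter were pinned with compounds (4-point, 1:5 series) and held 24 hrs at 37 deg C. Luminescence was read 10 min after detection reagent.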
# ELG1 repair inh – inhibitors of ELG1-dependent DNA repair in HEK293T cells. HEK293T ELG1-luciferase reporter, luminescence, 16 h; DNA damage induced by 5-fluorouridine. Potency, µM (titrated, usually from 46.1 µM), most hits filed as inhibitors. actives 2.3% (n = 330,000). AID 504467; also: nearly all actives have a fitted effect of over 55% in size
#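 Cells (2,000 per well) received 5-fluorouridine plus test compound or DMSO and were incubated 16 hr at 37 °C, 5% CO2. Luciferase activity was read by luminescence 30 min after ONE-Glo addition; signal suppression marked inhibition of damage-induced ELG1 function.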
# Gal4-VP16 FLuc – counter-screen for ROR gamma inhibitors: Gal4-VP16 reporter. Potency, µM (highest dose often 53.6 µM), usual class: inhibitors. actives 3.5% (n = 310,000). Drosophila S2 Gal4-VP16 UAS-luciferase, luminescence, 20 h;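 also: Gal4-VP16 expression switched on by copper sulfate through the metallothionein promoter; nearly all actives have a fitted effect of over 50% in size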
# Giardia killer – kills Giardia lamblia | Giardia lamblia trophozoite viability | activity change, % at 7.66 µM, hits read low | actives 0.15% (n = 340,000) | AID 540267; in the data active = activity change below about -80%; inconclusive = between about -30% and that limit;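 also: parasites exposed to compound for two days anaerobically before the ATP read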
#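 Luminescence from cellular ATP indicates surviving trophozoites (100 cells/well) following 48 hrs anaerobic compound treatment at 37 deg C; signal develops 15-30 min at room temperature.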
# A number is an active result; - = inactive; ? = inconclusive; . = no result given; [ ] = remark or other dose. Unless noted, calls follow the shape of the dose curve; as a rule, active = well fitted curve in the direction sought with a large enough effect; inconclusive = small, poorly fitted or top-dose-only effect, or another doubt; inactive = no such curve, though single readings can be large; an effect the other way counts as inactive or inconclusive.
SMILES,BRCA1 expr up,RORgamma inh,p53 reactivation,ELG1 repair inh,Gal4-VP16 FLuc,Giardia killer
COc1ccc(NC(=O)N(Cc2cc3cc(OC)ccc3[nH]c2=O)CC2CCCO2)cc1 (centres undefined),-,-,-,10µM,-,-
CC(C)C[C@H]1COC(c2ccc(Br)cc2)=N1,.,-,.,.,-,.
Cc1ccc2nc(C3CCCN(C(=S)Nc4ccccc4C)C3)[nH]c2c1 (centres undefined),-,?,-,-,?,-
C/C(=C/C=N/Nc1nc(N2CCCCC2)nc(N2CCCCC2)n1)c1ccccc1,-,-,-,-,-,-
COCCCn1c2nc3ccccc3nc2c2c(=O)n(Cc3cccs3)cnc21,.,-,-,-,-,.
COc1ccc(C)cc1NC(=O)n1ncc2c(C)cccc21,-,-,-,-,-,-
Fc1ccc(N/N=C/c2cccnc2)c(F)c1,5.62µM,-,-,?,-,-
Cc1ccc(NC(=O)Cn2nc(C(=O)O)c3ccccc3c2=O)c([N+](=O)[O-])c1,-,-,-,-,-,-
CN(c1cccc(NC(=O)CN(c2cccc(Cl)c2)S(=O)(=O)c2ccccc2)c1)S(C)(=O)=O,-,?,-,26µM,-,-
CC(=O)Nc1ccc(NC(=O)COc2cc(C)cc3oc(=O)cc(C)c23)cc1,-,-,-,-,-,-
Clc1cccc(CSc2ncnc3c2ncn3C2CCCCO2)c1 (centres undefined),5.6µM,.,.,.,.,-
O=c1c2ccccc2cnn1-c1nc2ccccc2[nH]1,-,0.45µM,-,?,1.1µM,-91
COc1ccc(CN(C)CC(=O)Nc2cc(OC)c([N+](=O)[O-])cc2C)c(OC)c1,-,-,-,16µM,-,-
Cc1nnsc1C(=O)NC1CCCc2c1cnn2-c1ccc(F)cc1F (centres undefined),-,?,-,-,7.1µM,-
CC(NC(=O)c1ccco1)C(=O)NC(C)c1cc(F)c(Cl)cc1Cl (centres undefined),-,-,-,-,-,-
COc1cccc(-n2c(-c3ccc4[nH]c(C)c(C)c4c3)n[nH]c2=S)c1,-,?,-,?,-,-
c1ccc(CSc2nnc(-c3cccnc3)o2)cc1,7.9µM,-,?,?,?,-
CC(=O)c1ccc2noc(-c3ccccc3)c2c1,-,?,-,9.2µM,-,-
COc1ccc(C)cc1NC(=O)C1CCN(S(=O)(=O)c2cccc3cccnc23)CC1,-,-,-,23.1µM,-,-
CC(C)c1ccccc1NC(=O)CN1C(=O)c2ccccc2C1=O,-,-,-,-,-,-
Cc1cccc(N/C=C/C(=O)c2ccc(Cl)cc2)c1,?,3.2µM,?,?,?,-
Cc1cc(C)c2cccc(N)c2n1,-,-,-,-,-,-
CCCCOc1ccc(C(N)=O)cc1,-,.,.,.,.,.
Cc1ccc(-c2nc3ncccc3o2)cc1NC(=O)c1ccc([N+](=O)[O-])o1,-,-,?,-,-,-90.9
CCNc1nc(N)c(C(=O)c2ccc(Cl)s2)s1,5.01µM,-,?,?,?,-
SMILES,BRCA1 expr up,RORgamma inh,p53 reactivation,ELG1 repair inh,Gal4-VP16 FLuc,Giardia killer
Cc1ccc2nc(C3CCCN3Cc3nc(CCC(C)C)no3)[nH]c2c1 (centres undefined),-,7.1µM,-,?,20µM,-
Cc1nc(N/N=C/c2ccc(Br)cc2)cc(N2CCOCC2)n1,-,?,-,15µM,-,-
CCCN1Cc2cccc(C(=O)N3CCN(c4ccccc4)CC3)c2C1=O,-,-,-,?,-,-
O=C(Nc1ccnc(-c2cccnc2)n1)c1ccc(Cl)cc1,-,-,-,-,-,-
Oc1ccccc1CNn1cnnc1,-,-,-,-,-,-
N#CC1(Nc2ccc(Br)cc2)CCCC1,-,.,.,.,.,-
COc1cc(NC(=O)c2cccc([N+](=O)[O-])c2)ccc1NC(=O)c1ccco1,-,-,-,-,-,-
CC1S/C(=N/N=C2CCC(C(C)(C)C)CC2)NC1=O (centres undefined),-,2.5µM,-,-,5µM,-
CCCCNC(=O)CCc1c(C)nc2cc(-c3ccccc3)nn2c1C,-,.,.,.,.,.
CC(C)C[C@H](NC(=O)c1[nH]cnc1C(=O)N[C@@H](Cc1ccccc1)C(=O)OC(C)(C)C)C(=O)OC(C)(C)C,-,3.2µM,-,?,11µM,-
CCOC(=O)Cc1csc(NC(=S)NC(=O)c2cccc([N+](=O)[O-])c2)n1,-,11µM,-,-,?,-
Cc1ccccc1NC(=S)N(CCN1CCCCC1)Cc1ccco1,-,-,-,-,-,-
Cc1ccc(C(=O)N2CCCC(C(F)(F)F)C2)cc1S(=O)(=O)N1CCOCC1 (centres undefined),-,.,-,-,.,-
Cc1cc(/C=N/NC(=O)c2c(Br)cnn2C)c(C)n1-c1cccc(Br)c1,-,6.31µM,-,?,7.08µM,-
CCN(CC)c1ccc(/C=N/NC(=O)c2ccccn2)cc1,-,?,-,?,-,-
Cc1[nH]c2ccc(-c3n[nH]c(=S)n3-c3ccc(Br)cc3)cc2c1C,-,7.9µM,-,-,-,-
O=C(Nc1ccc2c(c1)OCCO2)NC12CC3CC(CC(C3)C1)C2,3.5µM,-,?,?,-,-
O=C(COc1ccccc1Br)c1ccc(O)cc1O,?,10µM,?,?,?,-
COc1ccc(C2=CC(c3cc(OC)c(OC)c(OC)c3)NC(=S)N2)cc1 (centres undefined),-,13µM,-,-,?,-
COc1ccc(NC(=O)CN2CCN(c3nc(-c4cccc(OC)c4)cs3)CC2)cc1,-,?,-,11.6µM,?,-
Cc1ccc(-c2nc(=S)c3c(n2CC2CCCO2)CC(C)(C)OC3)cc1 (centres undefined),-,-,-,-,-,-
COc1cc(Cl)ccc1OCc1cc(C(=O)N(C)Cc2cccc3cnccc23)no1,-,-,-,-,-,-
Cc1cc(C(=O)Nc2ccc3c(c2)OCCO3)ccc1[N+](=O)[O-],?,-[1.91 µM],.,?,?,?
O=c1c2ccccc2c(C=NCc2ccccn2)c(O)n1-c1ccccc1Cl,-,11µM,-,-,?,-
COc1ccccc1N(C)S(=O)(=O)c1ccc(Cl)c(C(=O)NC2=NCCS2)c1,-,-,-,-,-,-
COc1cc(/C=N/NC(=O)c2cccc(NC(=O)c3ccccc3Cl)c2)ccc1O,-,-,-,?,-,-
CCN(CC)S(=O)(=O)c1ccc(N2CCOCC2)c(NC(=O)c2cccc3ccccc23)c1,-,-,-,?,-,-
O=S(=O)(c1ccc(Oc2ccc(F)c(Cl)c2)nc1)N1CCOCC1,-,.,-,-,.,-
CN(CC1CCCO1)S(=O)(=O)c1ccc(C(=O)Nc2nccs2)cc1 (centres undefined),-,-,-,-,-,-

# Assay outcomes deposited in PubChem BioAssay by National Center for Advancing Translational Sciences (NCATS).
